Source: PubChem (Sanford-Burnham Center for Chemical Genomics)
eIF4H inh – human eIF4H binding inhibitors, primary screen, translation initiation inhibitor project, biochemical, uHTS, fluorescence polarization | Eukaryotic translation initiation factor 4H (Homo sapiens), Q15056 | eIF4H fluorescence polarization binding assay | inhibition, % at 35 µM | 290,000 tested, 0.94% active;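 also: calls also rest on retests at 20 µM and on dose response follow-up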
A3G deaminase – APOBEC3G DNA deaminase inhibitors, primary screen, biochemical, fluorescence, single-stranded DNA substrate, uHTS; recombinant A3G, ssDNA deamination FAM/TAMRA fluorescence; inhibition, % at 20 µM; 330,000 tested, 0.28% active; AID 493012, 2011;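 active = inhibition of at least 40% at 20 µM, with no more than 30% in the related APOBEC3A deaminase screen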
PHOSPHO1 inh – PubChem AID 1565 | Phosphoethanolamine/phosphocholine phosphatase (Homo sapiens), Q8TCT1 | recombinant PHOSPHO1, absorbance phosphatase assay | inhibition, % at 13.3 µM | 290,000 tested, 1.1% active; in the data active = inhibition above about 60%
PABP polyA inh – PABP poly(A) RNA binding inhibitors, primary screen, biochemical, fluorescence polarization, uHTS; Polyadenylate-binding protein 1 (Homo sapiens), P11940; 290,000 tested, 1% active; calls only at 35 µM;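 also: calls also rest on retests at 20 µM and on dose response follow-up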
APOBEC3A inh – APOBEC3A ssDNA deaminase inhibitors, primary screen, selectivity assay for APOBEC3G inhibitor project, biochemical, FAM/TAMRA oligo cleavage fluorescence; 330,000 tested, 0.41% active; inhibition, % at 20 µM; recombinant A3A, FAM/TAMRA ssDNA deamination fluorescence; DNA dC->dU-editing enzyme APOBEC-3A (Homo sapiens), P31941;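 active = at least 40% inhibition at 20 µM here, with at most 30% in a related deaminase screen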
Target sequence (P31941 whole entry, looked up): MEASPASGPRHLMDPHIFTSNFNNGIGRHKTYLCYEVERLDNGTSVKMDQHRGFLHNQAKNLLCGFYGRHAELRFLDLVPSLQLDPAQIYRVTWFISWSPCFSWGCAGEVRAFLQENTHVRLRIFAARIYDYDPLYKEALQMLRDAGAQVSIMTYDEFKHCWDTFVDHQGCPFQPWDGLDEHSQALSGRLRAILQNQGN
MLLE-PAM2 inh – inhibitors of PABP1 MLLE–PAM2 peptide binding, primary screen, biochemical, fluorescence polarization, FITC-PAM2, GST-MLLE; inhibition, % at 20 µM; 360,000 tested, 0.36% active; in the data active = inhibition above about 35%, passing the limit was not always enough
Hits are given with their value; n = inactive; x = not tested or not shown; + = active, no number. Shown are actives, neighbours in structure and some others; about 2.6% of the full set was active somewhere. Unless noted, no rule for the calls is given here.

SMILES	eIF4H inh	A3G deaminase	PHOSPHO1 inh	PABP polyA inh	APOBEC3A inh	MLLE-PAM2 inh
CC(=O)NC(=S)NNC(=O)COc1ccc(Br)cc1	n	x	60.9	n	x	n
Brc1cccc(-c2nnc3sc(CNCc4ccco4)cn23)c1	n	n	83	n	n	n
CCCn1c(NC(=O)C2COc3ccccc3O2)nc2ccccc21 (stereo unspecified)	n	n	n	n	n	n
CCOC(=O)C1=C(C)NC(=S)N(C=O)C1c1ccccc1 (stereo unspecified)	n	n	n	n	n	n
O=C(O)COc1ccc2c(c1)O/C(=C\c1ccco1)C2=O	77	n	n	+	n	n
CCOC(=O)c1oc2ccccc2c1COC(=O)CNC(=O)c1ccc(C)cc1	x	n	x	x	n	n
CCN1CSC(=S)N(Cc2ccc(OC)cc2)C1	n	n	n	n	n	40
CCOc1ccc(C(C)=O)cc1CN1C(=O)NC2(CCCCCCC2)C1=O	n	n	n	n	n	n
COc1ccc(NC(=O)c2cc(C3CC3)nc3c2cnn3C(C)C)cc1OC	x	n	x	x	n	n
COc1ccc(CC(=O)NCc2n[nH]c(=S)n2-c2cccc(C)c2)cc1	n	n	n	n	n	n
COc1ccc(CCNC(=O)c2ccc(OCc3c(C)noc3C)cc2)cc1OC	x	n	x	x	n	n
CCOC(=O)COc1ccc(S(=O)(=O)NCC2CCCO2)cc1 (stereo unspecified)	n	n	197	n	n	n
C=CCn1c(SCc2nc3ccccc3[nH]2)nnc1-c1cccc(OC)c1	n	n	71	n	n	n
Cc1ccc(C(=O)CSc2ncn[nH]2)cc1	n	n	97.1	n	n	n
O=[N+]([O-])c1ccc(N/N=C/c2ccc[nH]2)cc1	n	x	90	n	x	n
COc1cc(Nc2nc3ccccc3n3nnnc23)cc(OC)c1OC	80	n	n	+	n	n
COC(=O)c1ccc(CSc2nnc(NCc3ccccc3)s2)o1	n	n	n	n	n	n
COc1ccc([C@H]2C[C@@H](n3cc(C4CC4)nn3)[C@H](O)CN2CC2CCCCC2)cc1	x	x	x	x	x	n
CCOc1ccc(S(=O)(=O)N2CCCCC2)cc1NC(=O)CSCc1c(C)noc1C	x	n	x	x	n	n
Cc1cc(NCCCN2CCOCC2)n2c(nc3ccccc32)c1C#N	80	n	n	+	n	n
Cc1cc(C(=O)CSc2nnc(-c3ccccc3)n2Cc2ccc3c(c2)OCO3)c(C)n1C	n	n	94.8	n	n	n
O=S(=O)(Oc1ccccc1N1CCCCC1)c1ccccc1	n	n	n	n	n	n
Cc1ccc(/C=C2\Oc3cc(OCC(=O)NN)ccc3C2=O)o1	73	n	n	n	n	n
O=C(CCS(=O)(=O)c1cccs1)N1CCN(c2ccc(F)cc2)CC1	n	n	n	n	n	n
COC(=O)c1ccc(Cn2nc([N+](=O)[O-])c(Br)c2C)cc1	n	n	n	n	n	n
SMILES	eIF4H inh	A3G deaminase	PHOSPHO1 inh	PABP polyA inh	APOBEC3A inh	MLLE-PAM2 inh
COc1ccccc1CN1CC(C(=O)N(Cc2cnn(C)c2)C(C)C)CCC1=O (stereo unspecified)	n	n	n	n	n	n
CC(=O)Nc1ccc2c(CSc3nnc(N)s3)cc(=O)oc2c1	n	n	69.1	n	n	n
CC(=C\c1ccccc1)/C=C1/SC(=S)N(C(C(=O)O)C(C)C)C1=O (stereo unspecified)	n	x	n	n	x	n
COc1ccc(NS(=O)(=O)c2ccc(N3CCCC3)c(NC(=S)Nc3cccc(C)c3C)c2)cc1	n	n	n	n	n	n
Cc1ccc(NC(=O)CCNS(=O)(=O)c2ccc3c(c2)CCC(=O)N3)cc1F	n	n	70.2	n	n	n
N#Cc1c(N)nc2c(c1-c1ccccc1)CCCC2	n	n	n	n	n	n
Cc1nn(C)cc1S(=O)(=O)N1CCN(c2ccccc2F)CC1	n	n	n	n	n	n
O=C1OCC(CO)(CO)N=C1NNc1ccccc1Cl	n	n	82	n	n	n
